A selection: hits, their analogues and other compounds. The true share with any hit is near 2.5%.
Ecoli rRNA inh = selective bacterial rRNA inhibition in E. coli; E. coli WT GFP vs humanized-ribosome RFP mutants, fluorescence, 24 h; stronger effect = lower value; DMSO median 0, no signal -100; GFP signal change (wild-type ribosome), % (no concentration beside the values); 350,000 tested, 1.6% active;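 active means significant combined selectivity score with lowered wild-type GFP, culture density cut under 30%, mutant RFP and density less affected; inactive means any of these conditions unmet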
CASP6 VEID inh = caspase-6 (human) enzyme inhibition; P55212; purified caspase-6, Z-VEID-R110 cleavage fluorescence; inhibition, % at 12.5 µM; 350,000 tested, 0.53% active;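 active means mean inhibition across replicates at least about 35%, with every replicate also reaching that limit, limit read from the data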;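 further: 0% = median of neutral control wells and 100% = no fluorescence left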
AF4-AF9 inh = inhibitors of human MLL-AF4/AF9 interaction; inhibition, % at 10 µM; AlphaScreen, biotin-AF4 peptide binding to FLAG-AF9; AID 651704; 350,000 tested, 0.47% active;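 active means every replicate reaching a set inhibition limit, whatever the replicate mean, cut at about 25% in these data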;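 further: 0% = plate neutral control median and 100% = total signal loss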
NSD2 HMT inh = NSD2 (human) methyltransferase inhibition. 310,000 tested, 0.54% active. inhibition, % at 12.5 µM. NSD2 peptide methylation, AlphaScreen, 120 min. O96028; in the data active means inhibition above about 50%
RAD52 anneal inh = inhibitors of human RAD52 DNA annealing; P43351; inhibition, % at 18.7 µM; recombinant RAD52 DNA annealing, FRET fluorescence; 360,000 tested, 0.46% active; AID 651710;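 active means every replicate showing at least 50% inhibition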
Target sequence (P43351 whole entry, looked up): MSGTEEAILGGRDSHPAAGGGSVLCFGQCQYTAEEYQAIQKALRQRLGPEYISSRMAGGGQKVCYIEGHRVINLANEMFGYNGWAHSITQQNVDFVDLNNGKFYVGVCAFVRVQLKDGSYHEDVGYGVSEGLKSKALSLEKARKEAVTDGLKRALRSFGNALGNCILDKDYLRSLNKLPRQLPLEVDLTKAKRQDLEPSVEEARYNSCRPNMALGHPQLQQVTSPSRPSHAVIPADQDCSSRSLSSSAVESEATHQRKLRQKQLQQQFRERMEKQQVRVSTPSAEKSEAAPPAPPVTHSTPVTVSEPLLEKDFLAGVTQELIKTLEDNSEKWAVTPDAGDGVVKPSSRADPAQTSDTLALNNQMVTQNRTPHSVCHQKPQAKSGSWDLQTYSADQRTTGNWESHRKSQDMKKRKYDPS
Active calls of the source: *; · = not tested or not shown.

SMILES	Ecoli rRNA inh	CASP6 VEID inh	AF4-AF9 inh	NSD2 HMT inh	RAD52 anneal inh
CCCNC(=O)N1CCC2(CC1)CN(C(C)=O)[C@@H](CO)c1c2c2ccc(OC)cc2n1C	-3	·	·	·	·
O=C1c2ccccc2C(c2nnnn2Cc2ccccc2)N1Cc1ccc2c(c1)OCO2 (centres undefined)	-27*	2	0	·	-8
CCC(=O)Nc1ccc(C2=NNC(=NCC3CCCO3)SC2)cc1 (centres undefined)	·	·	·	-7	·
C/C(=N\NC(=O)c1cc(O)ccc1O)c1cccc(NC(=O)c2cccc(Cl)c2)c1	-28	39*	3	13	-2
Cc1ccc(S(=O)(=O)N2[C@@H](c3cccc(Cl)c3)C(C(=O)O)=CC[C@H]2c2cccc(C)c2)cc1	-23*	10	·	·	-23
N#Cc1nc(COc2ccccc2)oc1N1CCN(Cc2ccccc2)CC1	·	·	·	3	·
O=C1NC[C@@H](CCCCN2C[C@H](Cc3ccccc3)N(CC3CCCCC3)C(=O)C2=O)N(CCc2ccc(O)cc2)C1=O	-16	10	-3	·	-27
O=C(C[C@H]1CC[C@H](NS(=O)(=O)c2ccc(F)cc2)[C@@H](CO)O1)NCc1ccncn1	0	1	-1	·	3
O=C(/C=C/Nc1ccc(Nc2ccccc2)cc1)c1cccs1	-23*	0	8	2	-13
COc1ccc2c3c([nH]c2c1)[C@H](CO)N(C(=O)c1ccc(F)cc1)CC31CN(Cc2cccnc2)C1	-4	-3	3	·	15
CCCNC(=O)C[C@H]1CC[C@@H]2[C@H](COc3ccc(NC(=O)c4ccc(Cl)cc4)cc3C(=O)N2C)O1	-4	0	-1	·	7
C[C@H](CO)N1C[C@H](C)[C@H](CN(C)C(=O)Nc2ccccc2)Oc2ncc(-c3ccc(C#N)cc3)cc2C1=O	-13	1	-1	·	1
O=C(COC(=O)/C=C/c1ccc(OC(F)F)cc1)NC1CCCCCC1	-18*	0	-4	-1	0
OCC1CCCN(C(=S)Nc2ccc(Nc3ccccc3)cc2)C1 (centres undefined)	-27*	4	10	29	-4
CN(C=[N+](C)C)c1cccc2c1C(=O)c1ccccc1C2=O	·	·	·	69*	·
Cc1cccc(O)c1C	9	-1	-3	·	-4
CC1CCN(C(=O)CCNS(=O)(=O)c2ccc(Br)cc2)CC1	-6	1	-2	1	2
O=C(c1ccccc1)N1C[C@@H]2[C@H](c3ccccc31)[C@H](CO)N2C(=O)c1cccc(F)c1	-1	-7	-1	·	4
CC(=O)/C=C1/SC(CC(=O)O)C(=O)N1c1ccccc1 (centres undefined)	·	·	·	115*	·
COc1ccccc1/C=C/C=N/NC(=O)CCn1cnc2ccccc21	-35*	2	·	1	-3
O=C(O)c1ccc(Cn2cc(/C=C\[N+](=O)[O-])c3ccccc32)o1	6	38*	5	5	-39
O=C(NCCCN1CCOCC1)c1ccco1	·	·	·	-3	·
COC(=O)c1ccccc1NCc1cc(=O)oc2cc(O)c(O)cc12	-22*	22	0	32	-18
Cc1ccc(N/C=C/C(=O)c2cccs2)cc1C	-20*	0	4	-13	-35
Cc1ccc(NC(=S)Nc2ccc(Cl)c(Cl)c2)c(OC(F)F)c1	-41*	0	3	28	-6
SMILES	Ecoli rRNA inh	CASP6 VEID inh	AF4-AF9 inh	NSD2 HMT inh	RAD52 anneal inh
CC(C)OC(=O)NCCOC(=O)Nc1ccc(Cl)cc1	-21*	0	3	2	6
CCCN(C)C[C@H]1OCCCC[C@H](C)Oc2ccc(NS(=O)(=O)c3cn(C)cn3)cc2C(=O)N([C@H](C)CO)C[C@H]1C	2	·	·	·	·
COc1cccc(CNC(=O)c2cccnc2Sc2ccc(C)cc2C)c1	-31*	3	-1	-6	-10
C[C@H](CO)N1C[C@H](C)[C@@H](CN(C)Cc2ccccc2F)Oc2ncc(/C=C/c3ccccc3)cc2C1=O	-35	0	28*	·	2
COc1ccc(N2CCN(CC(=O)c3ccccc3)CC2)cc1	5	-1	31*	3	-14
CCOc1ccc(OCc2ccc(C(=O)N3CCc4ccccc4C3)o2)cc1	-28*	2	4	-3	-25
Cc1ccc(S(=O)(=O)Nc2ccc3c(c2)CC(=O)N([C@@H](C)CO)C[C@H](C)[C@@H](CN(C)Cc2ccccc2)O3)cc1	-44	5	4	·	-8
CNC[C@@H]1Oc2ncc(-c3cccc(C(=O)N(C)C)c3)cc2C(=O)N([C@H](C)CO)C[C@@H]1C	10	4	-3	·	-8
CC(C)COC(=O)N(C)C[C@H]1OCc2ccccc2-c2c(n(C)c3ccccc23)C(=O)N([C@@H](C)CO)C[C@H]1C	-4	1	5	·	15
CN=c1scc(-c2ccc(F)cc2)n1/N=C/c1ccc(O)c(O)c1	-41*	21	59*	·	0
O=S(=O)(Nc1ccccc1Cl)c1ccc(-c2ccccn2)s1	-37*	0	-2	-1	-20
O=C(CSc1ccncc1)Nc1ccc2ccccc2c1	-31*	1	-2	·	-22
Clc1ccc(-n2nnnc2SCc2cn3ccccc3n2)cc1	·	·	·	-2	·
COc1ccc(OCC(O)CNC(=O)c2ccc(OC)cc2)cc1 (centres undefined)	6	-3	-10	-3	-4
O=C(C1CCCCC1)N1CC(=O)N2[C@@H](CO)[C@H](c3ccc(Br)cc3)[C@@H]2C1	2	4	-5	·	1
Cc1occc1C(=O)Nc1ccc2c(c1)OCCO2	·	·	·	1	·
CO[C@H]1CN(C)C(=O)c2ccc(NC(=O)c3ccc(Oc4ccccc4)cc3)cc2OC[C@H](C)NC[C@@H]1C	-2	-1	11	·	51*
CNC[C@@H]1OCCCC[C@@H](C)Oc2ccc(NS(=O)(=O)c3ccccc3)cc2C(=O)N([C@H](C)CO)C[C@H]1C	8	-2	-2	·	-63
CCN(Cc1ccccc1)c1ccccc1	4	-2	·	·	-7
C[C@H](CO)N1C[C@H](C)[C@H](CN(C)CC2CC2)Oc2c(NC(=O)c3nc4ccccc4s3)cccc2C1=O	-5	-1	6	·	18
CCn1c(CCc2ccccc2)nc2ccccc21	-23*	-3	-4	-2	2
O=C(COC(=O)c1cccc(S(=O)(=O)N2CCCC2)c1)Nc1ccccc1	-3	1	1	-2	-13

High-throughput results deposited in PubChem BioAssay by Broad Institute.
